Measurements published in PMC10668032, “Altered binding affinity of SIX1-Q177R correlates with enhanced WNT5A and WNT pathway effector expression in Wilms tumor”.
The full ranking holds about 33,000 sequences; the median of “e-score” is about -0.053, and the highest 2% start at about 0.38. For the sample, the highest values were picked, then their nearest neighbours and some sequences at random.

Biological target: T1, SIX1 homeodomain (reference allele) (human, UniProt Q15475 108-198)
T1 sequence: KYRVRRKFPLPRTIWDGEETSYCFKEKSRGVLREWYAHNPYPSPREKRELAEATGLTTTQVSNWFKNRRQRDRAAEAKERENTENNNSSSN
Experiment: universal protein binding microarray; Universal all-10-mer PBM (8x60K, AMADID 030236), 300 nM GST-tagged protein, Alexa Fluor 488 anti-GST; buffer, salt, pH and temperature not stated (as in Berger); high values mean tight binding
Conditions: protein: ivt; tags: N-terminal GST; dsDNA, one strand shown
Method in brief: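 Homeodomains fused to GST were made by in vitro transcription/translation and measured by anti-GST western blot with a recombinant GST standard curve. At 300 nM final concentration, they were applied in duplicate to universal 'all 10-mer' protein binding microarrays (8×60K format).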

Row | Sequence | binding signal [E-score]
1 | AATATCGG | 0.312 ± 0.0183
2 | CGACACTC | 0.177 ± 0.0347
3 | ACATATCT | 0.233 ± 0.09
4 | AACACCCT | 0.21 ± 0.0269
5 | ACACCCCC | 0.3856 ± 0.00209
6 | CTATCCAG | 0.199 ± 0.0567
7 | AGGATATC | 0.466 ± 0.0183
8 | AATATCGT | 0.309 ± 0.0634
9 | AACCGAGA | 0.162 ± 0.046
10 | CCAAGATA | 0.229 ± 0.0485
11 | ATCTCAGA | 0.31 ± 0.0258
12 | ACATGATC | 0.279 ± 0.0144
13 | AGGATCAG | 0.368 ± 0.0142
14 | AGATAATA | 0.245 ± 0.114
15 | CTATAATA | 0.259 ± 0.0899
16 | ACCCTGAT | 0.3 ± 0.0183
17 | CATGAGAC | 0.296 ± 0.000976
18 | CCTCGAGG | 0.197 ± 0.043
19 | ACGTATCG | 0.413 ± 0.0215
20 | CGTAGTGA | 0.182 ± 0.0165
21 | GATCCATA | 0.357 ± 0.0223
22 | GAACACCC | 0.205 ± 0.0407
23 | AGCCAGAT | 0.176 ± 0.0223

Row | Sequence | binding signal [E-score]
24 | GGCGATGA | 0.193 ± 0.0619
25 | CGGTGTCA | 0.471 ± 0.00725
26 | CGATCATA | 0.276 ± 0.0116
27 | TATACCAA | 0.347 ± 0.016
28 | ATATCGCA | 0.42 ± 0.0293
29 | CGGATACC | 0.476 ± 0.00619
30 | AAGATATG | 0.303 ± 0.0441
31 | TATCATAA | 0.381 ± 0.0345
32 | GCGTATCA | 0.481 ± 0.00534
33 | CCTTGATA | 0.317 ± 0.0459
34 | GGATCAAC | 0.39 ± 0.0049
35 | AGGCATAT | 0.308 ± 0.0386
36 | CCACACCG | 0.151 ± 0.104
37 | TATGATAA | 0.17 ± 0.026
38 | CTTGTATA | 0.213 ± 0.0563
39 | AGGCGGAT | 0.346 ± 0.0312
40 | CCGGCTCA | 0.256 ± 0.0189
41 | CCTGATAC | 0.4721 ± 0.0017
42 | GGGTATAC | 0.416 ± 0.0059
43 | GGTCGATA | 0.271 ± 0.00805
44 | GAGTTATC | 0.248 ± 0.0177
45 | GCTACCCC | 0.158 ± 0.092
46 | CCGGGATA | 0.305 ± 0.0131

Row | Sequence | binding signal [E-score]
47 | CCGCGATA | 0.4109 ± 0.00278
48 | GGATAGCC | 0.3501 ± 0.00233
49 | TAATATGA | 0.196 ± 0.0472
50 | GGCAATAC | 0.181 ± 0.00926
51 | TCGGATCA | 0.4385 ± 0.00286
52 | CGAGATCC | 0.325 ± 0.0133
53 | ATCCCGAT | 0.378 ± 0.0289
54 | ACACCTAT | 0.26 ± 0.021
55 | AGGAATAC | 0.2106 ± 0.00182
56 | ATGTAATA | 0.208 ± 0.032
57 | ACAGTGGT | 0.155 ± 0.0272
58 | ATACCTCG | 0.342 ± 0.0353
59 | AGCGGATC | 0.375 ± 0.0283
60 | CTAACACC | 0.213 ± 0.0035
61 | CTATCTGA | 0.231 ± 0.0348
62 | CGCGATCC | 0.391 ± 0.0245
63 | TACTCACA | 0.165 ± 0.0208
64 | ATCCGGTC | 0.318 ± 0.00861
65 | AGAAGATA | 0.201 ± 0.105
66 | GAATACCC | 0.368 ± 0.0333
67 | ACAGATCG | 0.2347 ± 0.00197
68 | ACATACCC | 0.194 ± 0.0165
69 | GGGGCGGA | 0.159 ± 0.113

Row | Sequence | binding signal [E-score]
70 | GATAGGGC | 0.285 ± 0.0546
71 | GAGTGAGA | 0.234 ± 0.0134
72 | AGAAGTAT | 0.297 ± 0.117
73 | ATACCCCG | 0.4703 ± 0.00344
74 | TGATAGCA | 0.323 ± 0.0297
75 | GATCGGCC | 0.255 ± 0.03
76 | ATCCTAAA | 0.184 ± 0.0231
77 | CGCGGATC | 0.365 ± 0.0314
78 | ATCACGTC | 0.189 ± 0.0151
79 | TATCCGCA | 0.4006 ± 0.00313
80 | AATCTGAT | 0.289 ± 0.0333
81 | ATACTAGA | 0.218 ± 0.0317
82 | ATATCTGC | 0.346 ± 0.0315
83 | CTATAATC | 0.157 ± 0.0879
84 | ATCCCAGG | 0.246 ± 0.0889
85 | ACGATAGG | 0.269 ± 0.00971
86 | ATCGTGAG | 0.26 ± 0.00974
87 | CGCGATAG | 0.199 ± 0.0163
88 | AGATCCCA | 0.213 ± 0.0026
89 | CTATGGTA | 0.305 ± 0.0461
